Test results published in PubChem BioAssay (NCI).
About 83,000 compounds went through this panel and 20% of them were active in at least one assay; those are over-represented in the sample as a whole.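 Plates (96-well) were seeded with cells, treated with compound at one concentration, and incubated for 48 hours before percent growth was determined.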 Unmarked numbers belong to inactive results. Calls of active or inactive are those of the source.

tested on: A549/ATCC NSCLC; experiment: NCI-60 one-dose screen, 48 h (100 = growth as untreated, 0 = no growth, -100 = all killed); details: 10 µM unless noted
Procedure: Growth inhibition of the A549/ATCC human Non-Small Cell Lung tumor cell line is measured as a screen for anti-cancer activity. Cells are grown in 96 well plates and exposed to the test compound for 48 hours. Compounds are tested at a single concentration, which is 10^-5 M for most compounds. The reported endpoint is percent growth (GI% or GIPRCNT), where numbers from 0 - 100% represent growth inhibition, and numbers from -100% - 0 represent cell death. For example, a value of 40 represents 60% growth inhibition. A value of 0 means no net growth occurred over the course of the experiment. A value of -40 indicates 40% of cells at the beginning of the experiment died by the end of the experiment. A value of -100 means all cells are dead at the end of the experiment.
NCI-60 Human Tumor Cell Lines Screen was performed using the standard one-dose NCI protocol, which is described in more detail at https://dtp.cancer.gov/discovery_development/nci-60/default.htm.
Compounds with GIPRCNT values below 10 were considered active. Activity score was based on GIPRCNT using the following formula: […]
Score is 0 for GIPRCNT values of 100 or above, 50 for GIPRCNT values of 0, and 100 for GIPRCNT values of -100.

| SMILES | growth |
| --- | --- |
| O=C(NO)c1ccc(CNc2cccc3nc(C4CC4)n(-c4ccccc4)c(=O)c23)cc1 | 15.3% |
| COc1ccc(/C=C(\C#N)c2cc(OC)c(OC)c(OC)c2)cc1 | 20.8% |
| C=C(C)[C@@H]1CC[C@]2(C(=O)NC(COC(=O)C(Cl)Cl)(COC(=O)C(Cl)Cl)COC(=O)C(Cl)Cl)CC[C@]3(C)[C@H](CC[C@@H]4[C@@]5(C)CC[C@H](OC(C)=O)C(C)(C)[C@@H]5CC[C@]43C)[C@@H]12 | 27.7% |
| COc1cc(C2CC(c3ccc(Cl)cc3)=NN2C(C)=O)ccc1Oc1nc2c(c(=O)n(C)c(=O)n2C)n1C (stereo not given) | 59.7% |
| O=[N+]([O-])c1ccc(N/N=C\c2ccc(O)cc2O)nc1 | 25.6% |
| COc1cc(/C=C/c2cc(/C=C/c3ccc(O)c(OC)c3)n(C(=O)c3ccccc3Br)n2)ccc1O | 41.7% |
| Cn1c(=O)c2c(nc(N/N=C/c3ccccc3Cl)n2C)n(C)c1=O | 107% |
| COc1cc([N+](=O)[O-])cc(OC)c1OC | 110% |
| OC(COCc1ccccc1)COCc1ccccc1 | 99.9% |
| S=C(S)Oc1cccc2cccnc12 | 98.5% |
| CN1C2CCC1/C(=C\c1ccc(F)cc1)C(=O)/C2=C/c1ccc(F)cc1 | 36.6% |
| CCOC(=O)c1ccc2c(c1)[n+](=O)c(C(=O)c1ccc3ccccc3c1)c(C(F)(F)F)n2[O-] | -26.4% (active) |
| O=C(O)CSc1ccc(NCc2oc(CO)cc(=O)c2O)cc1 | 103% |
| ClCCn1cnc2c(SCc3ccccc3Cl)ncnc21 | 40.1% |
| Oc1c(C(Nc2cccc3ccccc23)c2ccccc2)ccc2cccnc12 (stereo not given) | 33.6% |
| COc1nccc2c(Sc3ccccc3)nc(N)nc12 | 104% |
| CCCCCCCCCCCCC1CCC(=O)O1 (stereo not given) | 87.4% |
| CC(C)c1ccc(-c2cnc3nonc3n2)cc1 | 53.2% |
| CCC1N=C(N)N=C(N)N1c1ccc(Cl)cc1 (stereo not given) | 38% |
| C=C1C(=O)O[C@H]2[C@H]1CC/C(COC(=O)NCc1[nH]nc3ccccc13)=C\CC[C@@]1(C)O[C@@H]21 | 45.6% |

| SMILES | growth |
| --- | --- |
| CCCCCCCCCCCCCCCCCC(=O)OCCCCCCCCCCCCC | 99.5% |
| COc1ccc(CC2c3cc(OC)c(OC)cc3CC[N+]2(C)CCC(=O)OCCCCCOC(=O)CC[N+]2(C)CCc3cc(OC)c(OC)cc3C2Cc2ccc(OC)c(OC)c2)cc1OC (stereo not given) | 101% |
| COC(=O)c1ccc2c(c1)nc(-c1cc3ccccc3[nH]c1=O)n2-c1cc(C(C)(C)C)[nH]n1 | 81.5% |
| COc1cc(C2CC(c3ccccc3)=NN2C=O)ccc1Oc1ccnc2cc(Cl)ccc12 (stereo not given) | 56% |
| CN(C)CC(=O)c1ccc2cc(Br)c3ccccc3c2c1 | 51.5% |
| Nc1cc(C(=O)O)cc(C(=O)O)c1 | 108% |
| CCN(CC)Cc1cc(Nc2ccnc3ccc(OC)cc23)ccc1O | 22.5% |
| O=C(Nc1cccc(-n2ccc3c(NC(=O)c4ccccc4)nccc32)c1)c1ccc(N2CCOCC2)c(C(F)(F)F)c1 | 8.39% (active) |
| O=C(c1ccccc1)C(CCc1ccccn1)CCc1ccccn1 | 98.3% |
| COc1ccc(C(=O)OC2C(OC3C(O)COC(O[C@H]4C[C@H]5[C@@H]6CC=C7C[C@@H](O)CC[C@]7(C)[C@H]6CC[C@]5(C)[C@H]4[C@H](C)C(=O)CCC(C)C)C3OC(C)=O)OCC(O)C2O)cc1 (stereo not given in full) | -14.3% (active) |
| CSc1nc(N)c2[nH]c(-c3cc4ccccc4[nH]c3=O)nc2n1 | 70.8% |
| Clc1ccc(-c2nc(-c3cccs3)no2)cc1 | 94.8% |
| O=C(O)c1ccccc1Oc1cc(-c2ccco2)nc(OCCN2CCOCC2)n1 | 106% |
| CCNC(=O)c1ccc2c(c1)nc(-c1ccc(Cl)cc1)n2-c1cc(C(C)(C)C)[nH]n1 | 48.6% |
| COc1cc(NC(=O)CSc2nc3ccc(Cl)cc3c(=O)n2Cc2ccccc2)cc(OC)c1OC | 67.3% |
| C=CCOC(=O)C1=C(C)NC2=C(C(=O)CCC2)C1c1ccc(F)cc1 (stereo not given) | 97.3% |
| Cc1ccc([C@H]2c3[nH]c4ccccc4c3C[C@H]3C(=O)N(CCCCCCC(=O)NO)CC(=O)N23)cc1 | 85.6% |
| CCCCOc1nc2ccc(C)cc2cc1/C=C/C(=O)/C=C(O)/C=C/c1cc2cc(C)ccc2nc1OCCCC | 91.7% |
| O=S(=O)(Cc1ccc(Cl)cc1Cl)c1ccc(Cl)cc1 | 30.7% |
| CS(=O)(=O)c1ccc(Cl)c([N+](=O)[O-])c1 | 119% |
